Where “and” joins values, the source holds several entries; their conditions need not be identical. Identical values can stand only once. The panel holds about 83,000 compounds, 20% with a hit somewhere; the sample as a whole holds those more often.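 Plates (96-well) were seeded with cells, treated with compound at one concentration, and incubated for 48 hours before percent growth was determined.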 Calls of active or inactive are those of the source. How the source made its calls: active means growth percent below 10; inactive means the rest.
Experiments:
Experiment in all cases: NCI-60 one-dose screen, 48 h (100 = growth as untreated, 0 = no growth, -100 = all killed)
Conditions in all cases: 10 µM unless noted
HCT-15 colon = tested on: HCT-15 colon
HT29 colon = tested on: HT29 colon
SNB-75 CNS = tested on: SNB-75 CNS
SNB-19 CNS = tested on: SNB-19 CNS
U251 CNS = tested on: U251 CNS
PC-3 prostate = tested on: PC-3 prostate
SK-MEL-5 melanoma = tested on: SK-MEL-5 melanoma
SK-MEL-2 melanoma = tested on: SK-MEL-2 melanoma
EKVX NSCLC = tested on: EKVX NSCLC
SN12C renal = tested on: SN12C renal
UO-31 renal = tested on: UO-31 renal
TK-10 renal = tested on: TK-10 renal
ACHN renal = tested on: ACHN renal
CAKI-1 renal = tested on: CAKI-1 renal
CCRF-CEM leukemia = tested on: CCRF-CEM leukemia
MOLT-4 leukemia = tested on: MOLT-4 leukemia
LOX IMVI melanoma = tested on: LOX IMVI melanoma
SK-MEL-28 melanoma = tested on: SK-MEL-28 melanoma
A498 renal = tested on: A498 renal
UACC-62 melanoma = tested on: UACC-62 melanoma

Measured: growth

Nc1ccc(SSc2ccc(N)cc2)cc1
inactive: HCT-15 colon 88.6% | HT29 colon 112% | SNB-75 CNS 102% | SNB-19 CNS 109% | U251 CNS 76% | PC-3 prostate 84.8% | SK-MEL-5 melanoma 89.6% | SK-MEL-2 melanoma 91.6% | EKVX NSCLC 106% | SN12C renal 101% | UO-31 renal 73.6% | TK-10 renal 111% | ACHN renal 93.5% | CAKI-1 renal 98.5% | CCRF-CEM leukemia 106% | MOLT-4 leukemia 96.1%

CC1SC(=S)N(c2ccc(Cl)cc2)C1=O (stereo unspecified)
inactive: HCT-15 colon 96.5% and 84.1% | HT29 colon 105% and 98.8% | SNB-75 CNS 88.8% and 83% | SNB-19 CNS 99.9% and 104% | U251 CNS 95.4% and 93.6% | PC-3 prostate 97.7% and 74.3% | SK-MEL-5 melanoma 94.6% and 93.6% | LOX IMVI melanoma 85.9% and 90.2% | SK-MEL-28 melanoma 210% and 104% | SK-MEL-2 melanoma 98.2% | EKVX NSCLC 87.8% and 89.7% | SN12C renal 93% and 85.6% | UO-31 renal 78.9% and 73.9% | TK-10 renal 103% and 114% | ACHN renal 86.8% and 73.4% | CAKI-1 renal 109% and 82.2% | CCRF-CEM leukemia 113% and 94.8% | MOLT-4 leukemia 83.6% and 86.9%

N#CSCc1ccc(Cl)c(CSC#N)c1
inactive: HCT-15 colon 18% | SNB-75 CNS 25.4% | SNB-19 CNS 61.5% | U251 CNS 61% | PC-3 prostate 25.5% | SK-MEL-5 melanoma 19.8% | LOX IMVI melanoma 19.9% | SK-MEL-28 melanoma 68.6% | SK-MEL-2 melanoma 83.2% | EKVX NSCLC 75.1% | SN12C renal 33.1% | UO-31 renal 24.6% | TK-10 renal 59.5% | ACHN renal 32.5% | CAKI-1 renal 22.5% | A498 renal 18% | CCRF-CEM leukemia 12% | MOLT-4 leukemia 17.5%
active: HT29 colon 6.14%

CCCCCCCCCCCCCCCCOP(=O)([O-])OCC[N+](C)(C)C
active: HCT-15 colon 1.44% | HT29 colon -14% | SNB-19 CNS -13.3% | U251 CNS 8.3% | PC-3 prostate -22.1% | TK-10 renal -70.3% | A498 renal 3.51% | CCRF-CEM leukemia 1.24% | MOLT-4 leukemia -19.9%
inactive: SNB-75 CNS 44.2% | SK-MEL-5 melanoma 59.1% | UACC-62 melanoma 37.6% | EKVX NSCLC 46.9% | SN12C renal 34.2% | UO-31 renal 19.3% | ACHN renal 36.4% | CAKI-1 renal 16.5%

NC1=CC(=O)c2ccccc2C1=O
inactive: HCT-15 colon 61.5% | HT29 colon 94.7% | SNB-75 CNS 89.2% | U251 CNS 66.7% | PC-3 prostate 55.6% | SK-MEL-5 melanoma 22.9% | UACC-62 melanoma 60.8% | LOX IMVI melanoma 24.5% | SK-MEL-28 melanoma 103% | SK-MEL-2 melanoma 88.6% | EKVX NSCLC 95% | SN12C renal 85.5% | UO-31 renal 71.1% | TK-10 renal 125% | ACHN renal 79.9% | CAKI-1 renal 91.9% | A498 renal 90% | CCRF-CEM leukemia 85.4% | MOLT-4 leukemia 94.3%

Cc1ccnc(NC(c2ccccc2)c2ccc3cccnc3c2O)c1 (stereo unspecified)
inactive: HCT-15 colon 27.9% | HT29 colon 43.1% | SNB-75 CNS 52.2% | SNB-19 CNS 40.3% | U251 CNS 20.4% | PC-3 prostate 35.3% | SK-MEL-5 melanoma 39.4% | UACC-62 melanoma 26.3% | EKVX NSCLC 33.5% | SN12C renal 38.8% | UO-31 renal 14.8% | TK-10 renal 58.3% | ACHN renal 28.5% | CAKI-1 renal 14.7% | A498 renal 77.3% | CCRF-CEM leukemia 16.4% | MOLT-4 leukemia 18%

O=C1NC(=O)/C(=C/C=C/c2ccccc2)S1
active: SK-MEL-2 melanoma -6.31% | ACHN renal 9.79%
inactive: HCT-15 colon 54.1% | HT29 colon 56.6% | SNB-75 CNS 59.7% | SNB-19 CNS 28.3% | U251 CNS 17.1% | PC-3 prostate 87.5% | SK-MEL-5 melanoma 25% | EKVX NSCLC 62.5% | SN12C renal 50.6% | UO-31 renal 34.1% | TK-10 renal 91.8% | CAKI-1 renal 25.5% | A498 renal 69.7%

O=C(Nc1cccc(Br)c1)Oc1ccc(Cl)c2cccnc12
active: SNB-75 CNS 3.16% [100 µM] | SK-MEL-5 melanoma 9.3% [100 µM] | UACC-62 melanoma -30.4% [100 µM] | EKVX NSCLC -18.3% [100 µM] | MOLT-4 leukemia 2% [100 µM]
inactive: HCT-15 colon 10.9% [100 µM] | HT29 colon 70.5% [100 µM] | SNB-19 CNS 27.8% [100 µM] | U251 CNS 20.2% [100 µM] | PC-3 prostate 20.2% [100 µM] | SK-MEL-2 melanoma 17% [100 µM] | SN12C renal 44.7% [100 µM] | UO-31 renal 13.9% [100 µM] | TK-10 renal 170% [100 µM] | ACHN renal 10.1% [100 µM] | CAKI-1 renal 47% [100 µM] | A498 renal 96.1% [100 µM] | CCRF-CEM leukemia 10.7% [100 µM]

Nc1ncnc2c1ncn2C1OC(CO)C(O)C1O (stereo unspecified)
inactive: HCT-15 colon 109% and 33.5% and 105% | HT29 colon 109% and 35.6% and 98.4% | SNB-75 CNS 99.1% and 50.2% and 91.3% | SNB-19 CNS 106% and 67.8% and 100% | U251 CNS 107% and 92.7% and 104% | PC-3 prostate 81.4% and 29.8% and 98.9% | SK-MEL-5 melanoma 107% and 103% and 102% | UACC-62 melanoma 110% and 82.7% and 101% | SK-MEL-2 melanoma 144% and 67.2% and 121% | EKVX NSCLC 116% and 88.3% and 105% | SN12C renal 103% and 90.3% and 97.5% | UO-31 renal 92.9% and 76.6% and 90.3% | TK-10 renal 114% and 106% and 118% | ACHN renal 111% and 84.1% and 98.9% | CAKI-1 renal 103% and 109% and 94.5% | CCRF-CEM leukemia 96.7% and 119% and 105% | MOLT-4 leukemia 102% and 111% and 109%

CCCCCC(CCCCC)C(=O)O
inactive: HCT-15 colon 98.2% | HT29 colon 105% | SNB-75 CNS 89.9% | SNB-19 CNS 103% | U251 CNS 85.5% | PC-3 prostate 87.6% | SK-MEL-5 melanoma 117% | EKVX NSCLC 116% | SN12C renal 98.8% | UO-31 renal 87.6% | TK-10 renal 101% | ACHN renal 109% | CAKI-1 renal 119% | A498 renal 103% | CCRF-CEM leukemia 83.8% | MOLT-4 leukemia 96.1%

COc1ccccc1OC(=O)Oc1ccccc1OC
inactive: HCT-15 colon 110% and 95.2% | HT29 colon 102% and 95.7% | SNB-75 CNS 97.8% and 90.8% | SNB-19 CNS 104% | U251 CNS 111% and 106% | PC-3 prostate 102% and 81.8% | SK-MEL-5 melanoma 100% | LOX IMVI melanoma 107% and 95% | SK-MEL-28 melanoma 110% and 106% | SK-MEL-2 melanoma 115% and 91.6% | EKVX NSCLC 118% and 97% | SN12C renal 105% and 95.8% | UO-31 renal 78.2% and 93.9% | TK-10 renal 104% and 98% | ACHN renal 108% and 104% | CAKI-1 renal 97.9% | CCRF-CEM leukemia 101% and 83.6% | MOLT-4 leukemia 93.9% and 92%

CC(=O)ON=C1C=CC(=C(C#N)c2ccccc2)C=C1
active: HCT-15 colon 8.51% | PC-3 prostate -1.95% | LOX IMVI melanoma 5.8%
inactive: HT29 colon 82.2% | SNB-75 CNS 19.6% | U251 CNS 22.9% | SK-MEL-5 melanoma 48.1% | UACC-62 melanoma 26.1% | SK-MEL-28 melanoma 55.5% | SK-MEL-2 melanoma 41.2% | EKVX NSCLC 82.7% | SN12C renal 18% | UO-31 renal 38% | TK-10 renal 21.1% | ACHN renal 14% | CAKI-1 renal 19.9% | A498 renal 102% | CCRF-CEM leukemia 23.5% | MOLT-4 leukemia 40.8%

CCOC(=O)/C=C/c1ccc([N+](=O)[O-])o1
inactive: HT29 colon 36.7% | SNB-75 CNS 98.7% | SNB-19 CNS 97.2% | U251 CNS 82.6% | PC-3 prostate 93.4% | SK-MEL-5 melanoma 69.1% | SK-MEL-28 melanoma 26.4% | EKVX NSCLC 107% | SN12C renal 85.5% | UO-31 renal 38.5% | TK-10 renal 40.7% | A498 renal 102%
active: HCT-15 colon -3.85% | LOX IMVI melanoma -29.6% | ACHN renal 9.88% | CAKI-1 renal 9% | CCRF-CEM leukemia 7.26% | MOLT-4 leukemia -3.02%

Cc1ccnc2c1ccc1c(C)ccnc12
active: U251 CNS 7.48% | LOX IMVI melanoma 2.99% | UO-31 renal -4.12% | MOLT-4 leukemia 3.4%
inactive: HCT-15 colon 20.9% | HT29 colon 17.7% | SNB-75 CNS 52.4% | SNB-19 CNS 21.9% | PC-3 prostate 22% | SK-MEL-5 melanoma 18.3% | SK-MEL-28 melanoma 20.7% | SK-MEL-2 melanoma 27.3% | EKVX NSCLC 22.2% | SN12C renal 15.6% | TK-10 renal 25.7% | ACHN renal 11.3% | CAKI-1 renal 16% | CCRF-CEM leukemia 13.6%

Cc1ccc2c(ccc3c[n+]4c5ccccc5ccc4n32)c1
inactive: HCT-15 colon 79.6% | EKVX NSCLC 22.4% | UO-31 renal 51% | TK-10 renal 58.6% | ACHN renal 46.9% | CAKI-1 renal 67.8% | A498 renal 16% | CCRF-CEM leukemia 19.2%
active: HT29 colon 8.52% | SNB-75 CNS 8.15% | SNB-19 CNS 2.91% | U251 CNS -12.4% | PC-3 prostate 8.46% | SK-MEL-5 melanoma -81% | SN12C renal 5.27% | MOLT-4 leukemia 8.93%

Reference: PubChem BioAssay (NCI)
